The results in this text go back to ChEMBL document CHEMBL3988442, “University of Dundee, Small-Polar-MMV Screening Library” (2021).

Molecules are shown by their SMILES. Hit rate of the full screen: of about 48,000 compounds, about 13,000 (27%) showed an effect of 50% or more. This is one part of the list.

For this test, the system named is Wolbachia pipientis. Briefly: Anti-Wolbachia Cell-Based Screen. The class given is functional. Details: scale not given: in the data most compounds retested in dose-response had high values. The conditions noted are these: 5 µM.
Turning to `CN(CCc1cn[nH]c1)C(=O)C1CC(=O)N(Cc2ccccn2)C1` (configuration not stated), the “Percent Effect” value is recorded as 3.692%. On to `CCc1noc(CC)c1CNC(=O)Nc1cccc(C(=O)N(C)C)c1`, for which the “Percent Effect” value is 14.38%.

`CCc1nc(-c2cncnc2C2CCCNC2)no1.Cl` (configuration not stated): the “Percent Effect” value came to 115.3%.

For the compound `CNC(=O)C1Cn2ccnc2C2(CCN(C(=O)NC3CCCC3)CC2)O1` (configuration not stated), the “Percent Effect” value came out at 96.32%. Then `CCc1c(C(=O)O)nnn1-c1cc(C)ccc1C`, with 72.77%; and `Cn1cnnc1-c1cncc(NCc2cccc3c2OC(C)(C)C3)c1`, with -16.61%; and `CC(C)Cc1ncc2c(n1)CN(c1nc(N(C)C)nc3c1CCCC3)C2`, with 27.68%. The result for `Cc1cc(CN(CC(N)=O)CC(C)C)on1` reads -7.292%; that for `Cc1ccc([C@@H]2CN(S(=O)(=O)N3CCC(C)CC3)C[C@H]2N(C)C)cc1`, 5.444%.

With `O=C(O)[C@@H]1CN(Cc2cnc(C3CCCCC3)nc2)C[C@H]1C1CC1`, the “Percent Effect” value is given as 0.2506%.

For `Cc1ccc(N2N=C(C(N)=O)S(=O)(=O)c3cccnc32)cc1`, the “Percent Effect” value is 70.93%.

For the compound `CC(C)(C)c1ccc(C2(C(=O)NCCS(N)(=O)=O)CC2)cc1`, the “Percent Effect” value was -15.99%. The result for `COc1cccc(S(=O)(=O)NC(=O)c2c(C)noc2C(C)C)c1` reads -5.099%.

For `COc1ccc(C)cc1CN1CCN(Cc2nccn2C)C(C)C1` (configuration not stated), the “Percent Effect” value turned out to be -12.47%. On to `CS(=O)(=O)CCCSCc1ccc(Br)c(F)c1`, for which the “Percent Effect” value is recorded as -6.245%. The result for `CN(CCCc1cnn(C)c1)C(=O)Nc1cccc(C#N)c1` reads -5.075%; that for `O=C(c1ccccc1F)N(CCCO)S(=O)(=O)c1cccs1`, 2.629%. Regarding `Cc1cc(C)n(C2CN(C(=O)Cn3c(C)cc(=O)c4ccccc43)C2)n1`, the “Percent Effect” value is 17.29%.

On to `Cc1cc(=O)[nH]c(=O)n1COCCOCc1ccccc1`, for which the “Percent Effect” value came out at 87.63%. The result for `CC(C)NC(=O)N1CCC2(CC1)Cc1ccccc1CN(C)C2=O` reads 105%; that for `CC(C)c1nc(C2CCCN2CCc2ccncc2)no1` (configuration not stated), -3.016%; that for `c1ccc(-c2cc(CC3(NCc4ncc[nH]4)COC3)no2)cc1`, -5.291%. Then `CCn1ncc2c1CN(C(=O)Cc1ccccn1)CC2COC.O=C(O)C(F)(F)F.O=C(O)C(F)(F)F` (configuration not stated), with -10.79%. Regarding `COc1cccc(-c2ncc(CN3C[C@@H]4CC[C@H](C3)N(C)C4=O)s2)c1`, the “Percent Effect” value turned out to be 4.635%. With `Cn1nc(Cn2cccn2)c2c1CN(Cc1ccoc1)C2.O=C(O)C(F)(F)F`, the “Percent Effect” value is given as -5.298%.

With `COc1c(CNC2CCc3c(Cl)cccc32)c(C)nn1C.Cl` (configuration not stated), the “Percent Effect” value was -6.251%. The result for `Cc1ccc(C(C)NC(=O)Cc2c(C)nc3c(c2C)c(=O)[nH]n3C)o1` (configuration not stated) reads -8.138%. The result for `CCOC(=O)c1sc2ccsc2c1CNC(=O)C(C)(C)C#N` reads 61.27%; that for `N#CC1(NC(=O)COc2cc(Cl)cc(Cl)c2)CCSC1` (configuration not stated), -14.75%; that for `Cc1cnc(N2CCn3c(CN4CCOCC4)nnc3C2)nc1.O=C(O)C(F)(F)F`, -6.202%. Then `CCS(=O)(=O)N1C[C@H]2CC[C@@]3(N=C(C)N(CC(C)C)C3=O)[C@H]2C1`, with 17.11%; and `COCC1N(C(=O)N2CCOCC2)[C@H]2CC[C@]1(O)CC2` (some centres not stated), with 110.4%. For the compound `CC(=O)N[C@H]1CCN(c2nc(C)nc3c2c(C)nn3C)C1`, the “Percent Effect” value was determined as -0.02014%. The result for `Cc1cc(NC(=O)CN2CCCC(Cn3cncn3)C2)on1` (configuration not stated) reads 0.4633%. Then `CCN(CC)Cc1nc2c(o1)CN(S(=O)(=O)c1cccs1)C2.O=C(O)C(F)(F)F`, with 103.4%; and `O=c1[nH]c(CCN2CCN(CC(F)(F)F)CC2)nc2ccccc12`, with -18.37%.

Regarding `O=C(NCCNc1ncccn1)NCCSC(F)(F)F`, the “Percent Effect” value stood at -9.16%. For the compound `O=C(C1CC=CC1)N1CCC2(CC1)CN(Cc1ccccn1)CCO2`, the “Percent Effect” value came to -14.52%. Then `CC(C)[C@@H]1CN(Cc2cnc(C3CCCCC3)nc2)C[C@H]1N(C)C`, with -9.184%; and `CCCS(=O)(=O)N1Cc2nccn2CC(CN2CCCC2)C1.O=C(O)C(F)(F)F` (configuration not stated), with -1.434%.

For `Cc1nn(C)c(N(C)C)c1CNCCC(=O)NC1CCCCC1`, the “Percent Effect” value worked out at 122.8%. As to `O=C(O)C(F)(F)F.O=C(c1cc[nH]n1)N1CC[C@@H]2CN(Cc3ccccc3)S(=O)(=O)[C@@H]2CC1`, the “Percent Effect” value was -14%. For `Cc1cnn(C2CCCN(C(=O)c3cc[nH]n3)C2)c1` (configuration not stated), the “Percent Effect” value is listed as -3.499%. Consider `COCCN1CCCC(c2ccnc3c(C(N)=O)cnn23)C1` (configuration not stated), for which the “Percent Effect” value was 97.31%.

Take `Cc1noc(CNc2c(N3CCCC3)cccc2N2CCCC2)n1`: the “Percent Effect” value is listed as 12%. The result for `O=C(c1ccc[nH]1)N1CCN(CC2CCOc3ccccc3C2)CC1` (configuration not stated) reads -0.508%; that for `CC(C)(C)NC(=O)C1CSCN1S(=O)(=O)c1cccc(F)c1` (configuration not stated), 1.077%. Then `N[C@H]1CN(C(=O)c2ccc3[nH]c(=O)c(=O)[nH]c3c2)C[C@@H]1c1ccccc1`, with 97.68%; and `O=C(NCCn1ccnc1)C1(c2ccc3c(c2)OCCO3)CCCC1`, with 33.12%. The result for `CC(C)CN1CCC2(C=C(C(=O)N3CCCC3)c3ccccc32)CC1.O=C(O)C(F)(F)F` reads 13.87%; that for `CCc1nc(CN2CCCN(c3cnc4ccccc4n3)CC2)no1`, -8.028%; that for `O=C(N[C@@H]1CN(CC2CC2)[C@@H]2CCCO[C@@H]21)c1cscn1.O=C(O)C(F)(F)F`, 102.8%.

As to `CC(NCc1cnc(C2CCC2)s1)c1ccc(-n2cccn2)cc1` (configuration not stated), the “Percent Effect” value is given as -14.42%.

As to `Cc1noc(C)c1CN1CCN(Cc2cccnc2)c2ncccc2C1.O=C(O)C(F)(F)F.O=C(O)C(F)(F)F.O=C(O)C(F)(F)F`, the “Percent Effect” value is reported as -12.75%. Then `Cc1noc(C)c1CN1CCC2(COCc3cnc(N(C)C)nc32)C1.O=C(O)C(F)(F)F` (configuration not stated), with -6.223%; and `Oc1cccc(CN2CCN(C3CCc4ccccc4C3)CC2)c1` (configuration not stated), with 111.6%.

`O=C(O)C(F)(F)F.O=C(c1ccno1)N1CCc2ncnc(-c3ccncc3)c2CC1`: the “Percent Effect” value amounted to 111.4%.

For the compound `CN(C)[C@H]1CCCCN(Cc2ccccc2Cn2cccn2)C1`, the “Percent Effect” value is 11.28%. The result for `Cn1cc(C(=O)N2CCC(c3ncc[nH]3)CC2)cn1` reads 106%; that for `Cc1oc(-c2ccsc2)nc1CNC(C)Cn1cccn1` (configuration not stated), -4.999%. Turning to `CC(C)(O)CN1CCN(C(=O)c2cccnc2O)CC1`, the “Percent Effect” value is listed as -5.606%. Then `CC(C)(CNC(=O)C1(c2cccc(Br)c2)CCOCC1)C(=O)O`, with -13.82%. Then `Cc1cnn(C2CCCN(C(=O)c3ccnc(-n4cncn4)c3)C2)c1` (configuration not stated), with 91.3%; and `CCn1cncc1CN(Cc1ccc(OC)cc1OC)CC1CCCO1.O=C(O)CC(O)(CC(=O)O)C(=O)O` (configuration not stated), with 91.73%.

For the compound `Cc1n[nH]c2ncc(CNC3CCCN(c4ncccn4)C3)cc12.Cl` (configuration not stated), the “Percent Effect” value is -16.46%. The result for `CSc1nccc(NCC2CNCCO2)n1` (configuration not stated) reads 3.575%; that for `OC[C@H]1CN(Cc2c(Cl)cccc2Cl)C[C@H]1CN1CCCCC1`, 2.429%. Then `CCCn1nc(C(=O)N2CCCC2c2noc(C)n2)ccc1=O` (configuration not stated), with -9.694%; and `COc1cc(C2(C(=O)NC3CCN(CC4CC4)CC3)CC2)ccc1C`, with 28.82%; and `CCN(CC)Cc1ccccc1NC(=O)N(C)Cc1ccc(OC)cc1`, with -34.67%. Take `O=C(CC1COCCN1C(=O)c1cscn1)c1ccccc1` (configuration not stated): the “Percent Effect” value is 5.406%. For `NC(=O)c1csc(N2CCCC(c3nc4ccccc4[nH]3)C2)n1` (configuration not stated), the “Percent Effect” value is on record as 1.485%. The result for `CC(C)[C@H]1COC(=O)N1Cc1nncn1C(C)C` reads 9.429%; that for `Cc1cc(C)c2c(OCC(=O)NC(C)C)nn(C)c2n1`, -14.3%; that for `N#CCCCS(=O)(=O)NC(=O)c1ccccc1F`, -12.54%. The result for `CC(=O)NCCCSC1CCN(c2ccccc2F)C1=O` (configuration not stated) reads -10.73%; that for `CCOc1ccc(N2CCC(C(O)c3ccccc3)CC2)nn1` (configuration not stated), -5.535%; that for `CCCn1nccc1S(=O)(=O)N1CCC2(CCCN(C(C)C)C2=O)C1` (configuration not stated), 7.399%. Regarding `CC(C)(O)CCc1ccc(C(=O)N2CCN(CC3CCCC3)CC2)cc1`, the “Percent Effect” value was -6.284%. Then `CC(NC(=O)CCC1CCCCC1)c1nnc2n1CCC2` (configuration not stated), with 97.89%; and `CCC(CC)(CCCNC(=O)c1c(C)noc1C)C1OCCO1`, with -3.207%. The result for `CN(C)CC(=O)N1CCc2ncnc(-c3cncnc3)c2CC1.O=C(O)C(F)(F)F` reads 2.289%; that for `Cc1nc(CN2CCCC(NCc3nc4ccccc4s3)C2)no1` (configuration not stated), 116.1%; that for `CN(CCCc1nccn1C)c1nccc(-c2cc(C(=O)O)ccn2)n1`, 93.19%. As for `CN(C)C(=O)[C@H]1C[C@@H]2CCN(C3CCOCC3)C[C@H]2O1`, the “Percent Effect” value is -14.13%.

As to `Cc1cc(N2CCOC(c3ccncn3)C2)ncn1` (configuration not stated), the “Percent Effect” value was 99.32%. `CC(C)(C)N1CCN(C(=O)c2cccnc2-n2cncn2)CC1`: the “Percent Effect” value is listed as -9.982%.

In the case of `CCO[C@@H]1CC[C@H]2[C@H]1OCCN2C(=O)CC1=CCCCC1`, the “Percent Effect” value amounted to 124.5%. The result for `CCN1CCN(C(=O)CCC2CCN(C(C)CCC(=O)OC)CC2)CC1` (configuration not stated) reads -3.151%; that for `CN(CCn1cnnc1)C(=O)c1ccnc(OC2CCC2)c1`, -7.369%.

Turning to `Cc1nn(C)c(C)c1C1CCCN1C(=O)CCCn1cccn1` (configuration not stated), the “Percent Effect” value came out at 12.2%.

Take `Cc1ccc(N2CCCC(c3[nH]ncc3Cc3ccccc3)C2)nn1` (configuration not stated): the “Percent Effect” value was 26.61%. With `Cc1cccc(C(=O)N2CCCN(CCc3scnc3C)CC2)c1`, the “Percent Effect” value was determined as -3.968%. Take `CCCN1CCC(NC(=O)c2ccc(F)cc2I)CC1`: the “Percent Effect” value is recorded as 3.516%.

On to `COc1ccc(-n2ncc3c2NC(=O)CSC3C(C)C)cc1` (configuration not stated), for which the “Percent Effect” value amounted to 81.05%.

With `CCn1c(N)nc2cc(C(=O)N3CCN(c4nccs4)CC3)cnc21`, the “Percent Effect” value stood at 5.725%.

With `Cn1ccnc1SCCNC(=O)Cn1cnc2ccccc2c1=O`, the “Percent Effect” value was 4.017%.

Turning to `CCCc1noc(CN2CCN(c3nccs3)CC2)n1`, the “Percent Effect” value is recorded as 101%.

For the compound `CCCS(=O)(=O)CC(=O)N1CCCC1c1noc(C2CC2)n1` (configuration not stated), the “Percent Effect” value is listed as -6.337%. The result for `Cc1cc(C)c2c(N(C)CC3CCOC3)ncnc2n1` (configuration not stated) reads 14.02%; that for `COCC(=O)N1CC[C@@H](O)[C@@H]1Cc1ccccc1`, -9.68%.

Take `Brc1csc(CNCc2nnc3n2CCC3)c1`: the “Percent Effect” value is on record as -6.201%.
